# Measurements from PubChem BioAssay (NCI).
# About 79,000 compounds went through this panel and 15% of them were active in at least one assay; those are over-represented in the sample as a whole. Values without a mark were called inactive. Activity calls are given as the source filed them. Cut-off read from the data, not from the text of the source: active = growth inhibition above about 70%; inactive = the rest.
# What was measured:
# [1] = NCI Yeast Anticancer Drug Screen. Data for the rad50 strain (AID 155);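 note: 0% = growth of vehicle-only cultures of the same strain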; conditions: S. cerevisiae rad50 strain growth inhibition, active compounds read high
# Outline: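 Inhibition values express reduced yeast growth in compound-treated cultures relative to vehicle-treated controls.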
# [2] = NCI Yeast Anticancer Drug Screen. Data for the mec2-1 strain (AID 157); conditions: S. cerevisiae mec2-1 strain, active compounds read high
# Outline: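 Each compound was tested on mec2-1 yeast, a strain altered in DNA damage repair or cell cycle control. Growth inhibition is reported relative to vehicle.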
# [3] = NCI Yeast Anticancer Drug Screen. Data for the sgs1 mgt1 strain (AID 161);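 note: 0% = growth of cultures given vehicle only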; conditions: S. cerevisiae sgs1 mgt1 strain, active compounds read high
# Outline: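 Read-out: growth inhibition vs vehicle controls. Cells: mutant yeast strain deficient in DNA damage repair.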
# [4] = NCI Yeast Anticancer Drug Screen. Data for the cln2 rad14 strain (AID 165);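 note: 0% = growth equal to vehicle treated cultures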; conditions: S. cerevisiae cln2 rad14 strain, active compounds read high
# Outline: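 Test compounds were added to cln2 rad14 yeast cultures; inhibition of growth was then determined by comparison with vehicle treatment.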
# [5] = NCI Yeast Anticancer Drug Screen. Data for the bub3 strain (AID 167); conditions: S. cerevisiae bub3 mutant strain, active compounds read high
# Outline: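 Steps: expose the mutant yeast strain to compound; grow alongside vehicle-treated cultures; measure growth; express inhibition against the vehicle cultures.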
# [6] = NCI Yeast Anticancer Drug Screen. Data for the mlh1 rad18 strain (AID 175); conditions: S. cerevisiae mlh1 rad18 strain growth inhibition, active compounds read high
# Outline: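 Inhibition values reflect reduced growth of mutant yeast versus vehicle-treated controls following compound exposure; the mutations affect DNA damage repair.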
# [7] = at 5.0 µM (retest, dose inferred, filed as 0.5)
# [8] = at 50.0 µM (retest, dose inferred, filed as 5.0)
Structure (SMILES),"growth inhibition [1, 7]","growth inhibition [1, 8]",growth inhibition ([1]; at 50.0 µM),"growth inhibition [2, 7]","growth inhibition [2, 8]",growth inhibition ([2]; at 50.0 µM),"growth inhibition [3, 7]","growth inhibition [3, 8]",growth inhibition ([3]; at 50.0 µM),"growth inhibition [4, 7]","growth inhibition [4, 8]",growth inhibition ([4]; at 50.0 µM),"growth inhibition [5, 7]","growth inhibition [5, 8]",growth inhibition ([5]; at 50.0 µM),"growth inhibition [6, 7]","growth inhibition [6, 8]",growth inhibition ([6]; at 50.0 µM)
N#Cc1c(Cl)nsc1-c1ccc([N+](=O)[O-])cc1,-6%,35%,91.2% (active),7%,65%,93% (active),1%,33%,91.1% (active),27%,59%,88.8% (active),-6%,80% (active),92.3% (active),7%,87% (active),84.6% (active)
C/C(=N/NC(=S)NCc1ccccc1)c1ncccn1,-6%,98% (active),98.8% (active),14%,98% (active),98.9% (active),2%,98% (active),99% (active),7%,98% (active),97.8% (active),-23%,98% (active),98.5% (active),3%,98% (active),98.9% (active)
C[n+]1c2ccc(Cl)cc2nc2cc(-c3ccccc3)ccc21,15%,98% (active),98.6% (active),23%,99% (active),99% (active),32%,99% (active),98.9% (active),7%,98% (active),98.2% (active),54%,98% (active),98.9% (active),39%,98% (active),98.6% (active)
Cc1ccc(C)c(C(=O)/C=C/C(=O)O)c1,29%,100% (active),52.5%,22%,99% (active),70.7% (active),32%,100% (active),61.5%,15%,99% (active),40.6%,27%,98% (active),64.1%,42%,98% (active),65.1%
Cc1ccc(C)c(S(=O)(=O)Nc2c([N+](=O)[O-])cc([N+](=O)[O-])c3ccccc23)c1,30%,35%,85.7% (active),30%,40%,86.6% (active),47%,29%,87.5% (active),32%,54%,86% (active),20%,30%,79.8% (active),34%,59%,83.6% (active)
O=C1CCC(Cc2ccc(C(F)(F)F)cc2)C(=O)N1 (stereo not drawn),-3%,7%,1.65%,-1%,3%,22.1%,2%,92% (active),95.8% (active),-3%,5%,-42.7%,-2%,-2%,-52.6%,-4%,3%,6.6%
CCCC/C=C(/CCCCOCOCCOC)[Si](C)(C)C,-1%,-1%,-13.2%,-5%,-2%,-1.8%,-1%,6%,15.9%,1%,-15%,86.1% (active),-3%,-9%,11.7%,-8%,4%,30.8%
CC1CN(C(=S)NNC(C)c2cc3ccccc3cn2)CC(C)O1 (stereo not drawn),30%,96% (active),87% (active),38%,99% (active),89.8% (active),26%,98% (active),90.5% (active),15%,98% (active),90% (active),39%,99% (active),88.2% (active),39%,98% (active),91.3% (active)
Nc1ccc2ccccc2c1N=Nc1ccccc1,6%,97% (active),98.3% (active),0%,99% (active),99% (active),3%,98% (active),99.1% (active),-8%,96% (active),96.6% (active),0%,98% (active),98.5% (active),2%,92% (active),97.6% (active)
COc1ccc2c3c(ccc2c1)NC(C(=O)O)CC3 (stereo not drawn),0%,82% (active),60.5%,-11%,56%,-15.8%,-2%,83% (active),36%,-17%,41%,21.3%,-6%,82% (active),52%,3%,87% (active),61.1%
COc1ccc(-c2noc(=O)c3ccccc23)cc1,11%,6%,-5.8%,5%,4%,-1.1%,6%,4%,3.4%,4%,3%,64.2%,-3%,-2%,9.65%,-1%,1%,1.35%
